Screening data deposited in PubChem by National Center for Advancing Translational Sciences (NCATS).
PK Bst: Pyruvate Kinase | 1.2% of 51,000 active | AID 361, 2006 | Potency, µM | purified pyruvate kinase, luminescence ATP production; ribose 5-phosphate activator present at AC10; in the data active means potency below about 11 µM; inconclusive means mostly about 12 µM to 25 µM;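 the screen sought inhibitors and activators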
ERK AVP block: qHTS Assay for Inhibitors of the ERK Signaling Pathway using a Homogeneous Screening Assay; HEK293-V1b, vasopressin-stimulated pERK AlphaScreen; Potency, µM (titrated, usually from 57.5 µM), usual class: inhibitors; 0.99% of 72,000 active; further: nearly all actives have a fitted effect of over 55% in size
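qHTS, compounds titrated on V1b-expressing HEK293 cells. Preincubation 30 min at 37C, vasopressin 25 nM for 5 min, lysis 10 min, bead incubation 5 hr at room temperature.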
Luciferase inh: qHTS Assay for Inhibitors of Firefly Luciferase | Potency, µM (series often up to 57.1 µM), actives largely listed as inhibitors | 2.2% of 72,000 active | purified firefly luciferase, luminescence, 8 min | Luciferin 4-monooxygenase (Photinus pyralis), P08659; further: nearly all actives have a fitted effect of over 40% in size
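Titration-based qHTS; buffer 50 mM imidazole pH 7.2, 50 mM KCl, 7 mM MgCl2, 10 uM ATP, 0.01% Tween 20, 0.05% BSA; luciferase/luciferin detector mix added after compound; 8 min, ambient; luminescence.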
GBA mod: Glucocerebrosidase | purified enzyme, resorufin glucoside fluorescence (screen aimed at inhibitors), 20 min | AID 360, 2006 | 1.1% of 48,000 active | Potency, µM | Lysosomal acid glucosylceramidase (Homo sapiens), P04062; in the data active means potency below about 15 µM; inconclusive means mostly about 16 µM to 33 µM;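 further: the screen sought inhibitors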
Target sequence (P04062 whole entry, looked up): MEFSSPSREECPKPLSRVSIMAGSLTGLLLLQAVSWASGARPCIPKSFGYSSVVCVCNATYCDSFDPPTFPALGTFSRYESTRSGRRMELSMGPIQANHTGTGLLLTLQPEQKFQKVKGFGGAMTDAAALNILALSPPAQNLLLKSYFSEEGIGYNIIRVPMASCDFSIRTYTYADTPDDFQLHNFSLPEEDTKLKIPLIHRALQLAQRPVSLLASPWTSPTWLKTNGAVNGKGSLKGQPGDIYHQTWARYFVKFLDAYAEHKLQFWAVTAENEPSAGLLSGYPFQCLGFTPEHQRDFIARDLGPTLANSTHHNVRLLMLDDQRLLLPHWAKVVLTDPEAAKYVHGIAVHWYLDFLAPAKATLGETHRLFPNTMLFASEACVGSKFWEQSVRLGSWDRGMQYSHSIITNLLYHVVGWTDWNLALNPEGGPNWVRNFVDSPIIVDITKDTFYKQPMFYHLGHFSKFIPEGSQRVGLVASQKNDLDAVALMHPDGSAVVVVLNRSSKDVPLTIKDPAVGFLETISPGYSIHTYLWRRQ
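Normal human glucocerebrosidase (0.2 nM final) was assayed with resorufin β-D-glucopyranoside (30 uM final) in 50mM citric acid/KH2PO4, 10mM sodium taurocholate, 0.01% tween-20, pH 5.9. Compounds were titrated; fluorescence (Ex 548, Em 600) read after 20 min at RT.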
Hits are given with their value; - = inactive; ? = inconclusive; . = no result shown; [ ] = remark or other dose. Rows were chosen to be rich in hits. Some 3.9% of all compounds tested hit in one or more screens of this group. Unless noted, the call rests on the fitted dose curve; in most records, active means well fitted curve in the direction sought with a large enough effect; inconclusive means small, poorly fitted or top-dose-only effect, or another doubt; inactive means no such curve, though single readings can be large; an effect the other way counts as inactive or inconclusive.

SMILES	PK Bst	ERK AVP block	Luciferase inh	GBA mod
O=C(O)CCc1ccc(-c2ccc(Br)cc2)o1	.	-	-	-
CCc1ccc(NC(=O)c2cc(CC(C)C)on2)cc1	.	-	-	.
C=C(c1cccc2ccccc12)P(=O)(O)O	0.17	-	-	-
O=c1[nH]cnc2c1nc(Cl)n2C1OC(CO)C(O)C1O (centres undefined)	.	-	.	.
COC(=O)c1ccc(C(NC(=O)OCc2ccccc2)/C(=C/[C@@H](C)C(=O)NCc2ccc(OC)c(O)c2)c2cccnc2)cc1 (some centres undefined)	.	-	.	.
O=C(NCC12CC3CC(CC(C3)C1)C2)c1cc2n(n1)C(C(F)(F)F)CC(c1ccco1)N2 (centres undefined)	-	-	-	13
O=c1cnc2cnc(Nc3ccccc3)nc2n1Cc1cccs1	.	?	-[11.4 µM]	.
CCOc1ccc(NC(=O)c2ccco2)cc1	-	-	13µM	-
CCOc1ccc(-c2nnc(-c3ccncc3)o2)cc1	2.1	-	-	-
CCCOC(=O)c1ccc(OCC(O)Cn2c(C)nc3ccccc32)cc1 (centres undefined)	.	13µM	-	.
CCCCOCCOCCOCc1cc2c(cc1CCC)OCO2	.	-	.	.
Cc1cc(C)c(C(=O)CSc2nnc(-c3ccccc3Br)o2)cc1C	-	-	-	-
Oc1cc2ccccc2cc1-c1n[nH]c(=S)o1	-	-	-	12
CCCCCCNC(=O)Nc1ccc(S(=O)(=O)Nc2ccc(CCNC[C@H](O)COc3ccc(O)cc3)cc2)cc1	.	-	.	.
CC(C)(C)COS(=O)OCC(C)(C)C	.	-[11.5 µM]	-[11.4 µM]	.
CCN(CC)S(=O)(=O)c1ccc(NC(=O)c2cccc3c2C(=O)N(CCOC)C3)cc1	-	-	-	-
C=CCOc1nc(-c2ccncc2)nc2ccccc12	8.3	.	-	.
CC(C)Cc1cc(C(=O)Nc2ccc3c(c2)OCO3)no1	.	-	7.9µM	.
O=C(O)CCSc1nnc(-c2ccc3c(c2)OCO3)o1	-	-	-	-
CCCn1c(C)nc2c(NC3CCN(Cc4ccccc4)CC3)nc(C)nc21	.	-	.	.
CCOc1ccccc1CNC(=O)c1cc2occc2n1C	.	20µM	-	.
CO[C@H]1[C@H](O[C@H]2O[C@@H](C)[C@@H](O[C@@H]3C[C@](C)(O)[C@H](O)[C@H](C)O3)[C@@H](N(C)C)[C@@H]2O)[C@@H](CC=O)C[C@@H](C)[C@@H](O[C@H]2CC[C@H](N(C)C)[C@H](C)O2)/C=C\C=C/C[C@@H](C)OC(=O)C[C@H]1O	.	-	-	.
Nc1ncnc2[nH]c(=O)[nH]c12	.	-	.	.
O=C(Nc1cccc(Cl)c1)Nc1nccs1	.	-	-	.
Cc1nnc(SCC(=O)c2c(N)n(C)c(=O)n(C)c2=O)n1Cc1ccccc1	-	?	-	-
SMILES	PK Bst	ERK AVP block	Luciferase inh	GBA mod
Cc1cnc(CNc2nc(-c3ccccc3C(F)(F)F)nc3ccccc23)cn1	.	-	-[2.29 µM]	.
O=C(NC1=NC2CCCCC2N1)c1ccccc1 (centres undefined)	?	-	1.3µM	?
O=C(Nc1ccc(NC(=O)c2ccco2)nc1)c1ccccn1	.	-	10µM	-
C=C[C@@H]1CN2CC[C@@H]1C[C@H]2[C@H](O)c1ccnc2ccc(OC)cc12	.	.	-[11.4 µM]	.
CC(c1nnc(SCC(=O)c2c(N)n(C)c(=O)n(C)c2=O)n1-c1ccc(Cl)cc1)N(C)C (centres undefined)	-	40µM	-	-
N#C/C(=C1\CCCN1)c1ccc2ccccc2n1	-	16µM	-	-
Cc1ccccc1/C=C\C1=NCCN1	.	-	-	.
N#Cc1cc2cc3c(cc2nc1N1CCCCC1)OCCO3	-	-	13µM	-
COCCN1Cc2cccc(C(=O)Nc3ccc(S(=O)(=O)N4CCCCCC4)cc3)c2C1=O	-	-	-	15
COc1ccc(C)cc1-n1nnnc1SCc1cn2ccsc2n1	-	?	-	-
C[C@@H]1CC[C@H]2C(=O)O[C@H](CN=[N+]=[N-])CN2[C@@H]1c1ccc(Br)cc1	.	-[11.5 µM]	-[11.4 µM]	.
Oc1ccc(Nc2nc(NCC3CCCO3)c3ccccc3n2)cc1 (centres undefined)	.	12.6µM	-	?
COc1ccccc1CN1CCCC2(CCN(C(=O)c3cccn3C)CC2)C1	.	-	-[11.4 µM]	.
Cc1occc1-c1nnc(SCC(=O)c2cc3ccccc3oc2=O)o1	-	15.8µM	-	-
CN1CCc2c(sc3c2C(=O)NC(c2ccco2)N3)C1 (centres undefined)	-	?	-	-
Cc1occc1C(=O)Nc1ccc2c(c1)OCCO2	-	-	20µM	-
Cc1nc2c(O)cccc2c(=O)[nH]1	.	-	-	.
CC(C)(C)C1CCC2(CC1)C(C#N)=C(SCC(=O)Nc1ccccc1)NC(=O)C2C#N (centres undefined)	-	.	-	.
O=C(Nc1ccc(OC(=O)c2cccs2)cc1)c1ccco1	-	-	25µM	-
CCC(=O)Nc1ccc(NC(=O)c2ccccn2)cn1	.	?	40µM	-
COc1ccc(C(=O)c2cn[nH]c2-c2cc(Cl)ccc2O)cc1	.	40µM	-	.
c1cncc(-c2nc(-c3ccc4c(c3)OCO4)cs2)c1	?	-	13µM	-
CCOCC(=O)Nc1ccc2c(c1)OCCO2	-	-	-	-
COC(=O)[C@@]1(Cc2ccccc2)[C@H]2c3cc(C(=O)N4CCCC4)n(CCN4CNCC4=O)c3C[C@H]2CN1C(=O)c1ccccc1	.	-	.	.
c1nc(N2CCCCCC2)c2[nH]cnc2n1	.	.	-	.
SMILES	PK Bst	ERK AVP block	Luciferase inh	GBA mod
O=C(COc1ncnc2ccccc12)c1ccc2c(c1)OCCO2	.	-	12.6µM	-
CN1CCN(c2ccc(Cl)cc2NS(=O)(=O)c2ccccc2Cl)CC1	-	-	-	13
c1ccc(-c2nnc(-c3ccccn3)nn2)nc1	7.1	-	?	-
Cn1c(SCc2nc3ccccc3s2)nnc1-c1cccs1	-	-	-	-
NNc1nncc2ccccc12	.	-	4µM	.
COc1ccc(NS(=O)(=O)c2cccc(-c3nnc4n3CCCCC4)c2)cc1	-	-	-	-
Cc1nn(C)c(C)c1CNC(=O)c1cc2n(n1)C(C(F)(F)F)CC(c1cccs1)N2 (centres undefined)	-	32µM	-	-
CC(C)c1ccc(S(=O)(=O)N2CCN(C(=O)c3cccc(F)c3)CC2)cc1	-	-	-	15
Cc1ccc(C(=O)/C=C/Nc2ccccn2)cc1	0.75	.	0.4µM	.
COc1ccc(-c2cn3c(C)c(C(=O)Nc4cccc(NC(C)=O)c4)sc3n2)cc1	-	-	12.6µM	?
O=C(Nc1ccc(O)c(C(=O)O)c1)c1ccc2c(c1)C(=O)N(CC1CCCO1)C2=O (centres undefined)	.	-	13µM	-
CO/N=C\c1ccc(C(=O)N2[C@H](c3ccc(C)cc3)[C@@H](C)CC[C@H]2C(=O)OC)cc1	.	-[11.5 µM]	-[11.4 µM]	.
Cc1ccc(Cn2nnc3c(=O)[nH]c(C4CCN(S(=O)(=O)c5ccc(F)cc5)CC4)nc32)cc1	-	-	-	5.5
CCCn1c(NCc2cccc(OC)c2OC)nc2ccccc21	-	-	-	-
O=C1c2ccccc2C(=O)c2c(O)c(O)cc(O)c21	.	31.6µM	.	.
COc1ccc(NC(=O)Nc2nnc(N3CCCCC3C)s2)cc1OC (centres undefined)	.	-	16µM	.
